Drawing on PubChem BioAssay, this text covers growth inhibition, inhibition and outcome for 20 compounds.

A short description of assay [1]: antimalarial activity against Dd2 strain (AID 2302;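 active means growth inhibition above 50% at the single 2 µM test dose, taken to imply half-maximal potency below 2 µM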;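 further: 0% = DMSO untreated growth and 100% = chloroquine plus artemisinin killed control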). The conditions noted are these: P. falciparum Dd2 in RBCs, LDH growth readout, 72 h; at 2 µM; active compounds read high.
Assay [2] can be described thus: human hepatoma cell viability loss – ATP luminescence, cytotoxicity control for P. falciparum antimalarial project, primary screen (AID 2303;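 active means inhibition above 50%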;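 further: 0% = DMSO wells and 100% = digitonin-killed cells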). To be noted: HepG2 viability, 24-48 h, at 10 µM, active compounds read high.
Assay [3] has as its target L-lactate dehydrogenase (Plasmodium falciparum (isolate CDC / Honduras)) (UniProt Q27743). The assay can be described thus: PfLDH activity inhibition – cell lysate, 3D7 strain, counter-screen for P. falciparum growth inhibition project (AID 2304).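 Further: 0% = vehicle and 100% = reference inhibitor.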 The conditions noted are these: P. falciparum 3D7 crude extract, LDH APAD/NBT absorbance; at 2 µM; active compounds read high.
Assay [4] is described as follows: inhibition of 3D7 malaria parasite growth – strain 3D7 (AID 2306).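 Further: 0% = DMSO wells and 100% = chloroquine plus artemisinin control wells.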 To be noted: P. falciparum 3D7 erythrocytic growth, LDH absorbance, 72 h; at 2 µM; active compounds read high.
The target of assay [5] is Calcium-dependent protein kinase 1 (Plasmodium falciparum (isolate 3D7)) (UniProt P62344). Kind of assay: PfCDPK1 kinase inhibitors, biochemical, TCAMS library (AID 1159585; cut-off not given, nearly all actives have IC50 up to about 0.98 µM;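 further: inhibitors leave more ATP so luminescence rises with inhibition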). To be noted: recombinant PfCDPK1, Kinase-Glo ATP depletion luminescence.
In assay [6] the target is Plasmodium falciparum protein kinase 6 (PK6, PF3D7_1337100) (UniProt Q8IDW1). The assay can be described thus: PfPK6 kinase inhibitors, biochemical, TCAMS library (AID 1159586). To be noted: recombinant PfPK6, Kinase-Glo ATP depletion luminescence.
The target of assay [7] is Protein kinase 7 (PK7), Plasmodium falciparum 3D7 (PF3D7_0213400) (UniProt Q7YTF7). The assay can be described thus: inhibition of Plasmodium PK7 catalytic activity – biochemical, TCAMS antimalarial set, Kinase-Glo luminescence (AID 1159587). To be noted: recombinant PfPK7, Kinase-Glo ATP depletion luminescence.
Assay [8] addresses Calcium-dependent protein kinase 4 (Plasmodium falciparum (isolate 3D7)) (UniProt Q8IBS5). The assay can be described thus: PfCDPK4 kinase inhibitors, biochemical, TCAMS library (AID 1159588; cut-off not given, nearly all actives have IC50 up to about 0.91 µM). To be noted: recombinant PfCDPK4, Kinase-Glo ATP depletion luminescence.

Molecules are shown by their SMILES. Values without a mark were called inactive. For some of these results: Potency and affinity values are given separately. Activity calls are given as the source filed them. Unless noted, how the calls were made is not given here.

Sequence of Calcium-dependent protein kinase 1 (Plasmodium falciparum (isolate 3D7)) (P62344 whole entry, looked up): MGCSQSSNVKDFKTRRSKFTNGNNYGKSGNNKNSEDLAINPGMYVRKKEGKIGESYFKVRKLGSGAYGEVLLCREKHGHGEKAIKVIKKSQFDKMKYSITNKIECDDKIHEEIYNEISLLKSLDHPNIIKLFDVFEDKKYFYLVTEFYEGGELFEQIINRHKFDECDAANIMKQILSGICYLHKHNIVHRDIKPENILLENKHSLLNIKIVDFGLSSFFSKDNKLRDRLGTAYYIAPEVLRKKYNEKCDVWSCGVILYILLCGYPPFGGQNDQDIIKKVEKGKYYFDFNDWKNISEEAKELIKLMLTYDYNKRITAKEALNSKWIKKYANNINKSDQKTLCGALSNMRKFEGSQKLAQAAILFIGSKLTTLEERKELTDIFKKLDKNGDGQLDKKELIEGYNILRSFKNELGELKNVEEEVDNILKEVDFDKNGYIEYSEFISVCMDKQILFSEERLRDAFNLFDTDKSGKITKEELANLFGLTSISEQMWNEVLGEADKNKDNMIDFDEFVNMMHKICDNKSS
Sequence of Calcium-dependent protein kinase 4 (Plasmodium falciparum (isolate 3D7)) (Q8IBS5 whole entry, looked up): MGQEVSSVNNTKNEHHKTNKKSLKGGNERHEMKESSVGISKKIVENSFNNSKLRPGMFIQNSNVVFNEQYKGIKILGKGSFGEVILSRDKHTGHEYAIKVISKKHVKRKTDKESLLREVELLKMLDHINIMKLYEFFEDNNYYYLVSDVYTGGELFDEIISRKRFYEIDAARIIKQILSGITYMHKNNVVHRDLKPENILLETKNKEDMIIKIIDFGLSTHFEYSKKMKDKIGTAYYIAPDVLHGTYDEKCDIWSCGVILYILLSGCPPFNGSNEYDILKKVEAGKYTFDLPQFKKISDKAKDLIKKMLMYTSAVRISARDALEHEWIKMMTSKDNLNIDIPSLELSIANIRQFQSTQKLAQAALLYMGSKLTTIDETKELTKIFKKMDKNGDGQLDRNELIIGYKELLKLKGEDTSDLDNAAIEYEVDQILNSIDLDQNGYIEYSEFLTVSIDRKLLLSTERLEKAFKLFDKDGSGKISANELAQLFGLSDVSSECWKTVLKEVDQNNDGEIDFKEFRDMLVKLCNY
Sequence of Plasmodium falciparum protein kinase 6 (PK6, PF3D7_1337100) (Q8IDW1 1-305): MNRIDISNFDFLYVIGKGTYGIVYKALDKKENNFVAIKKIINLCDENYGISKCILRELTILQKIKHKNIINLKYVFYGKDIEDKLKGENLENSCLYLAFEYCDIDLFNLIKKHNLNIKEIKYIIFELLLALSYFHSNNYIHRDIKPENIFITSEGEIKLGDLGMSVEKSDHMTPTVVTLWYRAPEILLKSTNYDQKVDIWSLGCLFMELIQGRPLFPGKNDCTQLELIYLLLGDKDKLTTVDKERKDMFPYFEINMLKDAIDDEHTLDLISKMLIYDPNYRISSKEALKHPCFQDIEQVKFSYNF
Sequence of L-lactate dehydrogenase (Plasmodium falciparum (isolate CDC / Honduras)) (Q27743 whole entry, looked up): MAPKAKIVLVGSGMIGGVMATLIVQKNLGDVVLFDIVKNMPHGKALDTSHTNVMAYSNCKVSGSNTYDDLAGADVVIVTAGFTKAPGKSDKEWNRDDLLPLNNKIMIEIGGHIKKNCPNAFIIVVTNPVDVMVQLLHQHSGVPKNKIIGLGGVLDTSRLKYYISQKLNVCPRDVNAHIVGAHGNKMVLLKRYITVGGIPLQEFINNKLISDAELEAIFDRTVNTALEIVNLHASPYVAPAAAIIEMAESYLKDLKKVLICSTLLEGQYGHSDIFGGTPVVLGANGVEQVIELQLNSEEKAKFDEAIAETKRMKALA
Sequence of Protein kinase 7 (PK7), Plasmodium falciparum 3D7 (PF3D7_0213400) (Q7YTF7 1-343): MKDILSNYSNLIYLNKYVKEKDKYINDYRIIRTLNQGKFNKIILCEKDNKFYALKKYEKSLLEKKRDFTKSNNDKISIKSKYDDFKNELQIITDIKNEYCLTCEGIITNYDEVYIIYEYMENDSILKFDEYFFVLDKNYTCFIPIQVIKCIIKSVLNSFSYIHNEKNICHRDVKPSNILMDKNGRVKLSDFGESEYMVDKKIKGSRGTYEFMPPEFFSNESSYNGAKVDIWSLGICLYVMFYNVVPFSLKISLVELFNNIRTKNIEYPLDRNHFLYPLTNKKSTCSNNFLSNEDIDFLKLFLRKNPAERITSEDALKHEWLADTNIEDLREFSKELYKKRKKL

For the compound `O=C(C=Cc1ccc(-c2nc3ccccc3[nH]2)cc1)NC1CCN(Cc2ccccc2)CC1`, the growth inhibition was 88% (active) in assay [1] and 99% (active) in assay [4]. Also, the inhibition in assay [2] is 15%; in assay [3], 3%. The result in assay [5], in assay [6], in assay [7] and in assay [8] was inactive.

In the case of `CN(C)CCNCc1nc(-c2ccc3c(Nc4ccc(Cl)cc4F)ccnc3c2)cs1`, the results for the growth inhibition in assay [1] and in assay [4] were 100% (active) and 101% (active), respectively. The inhibition in assay [2] is -2%; in assay [3] it was -9%. Moreover, the result in assay [5], in assay [6], in assay [7] and in assay [8] was inactive.

Turning to `CCCc1ccccc1OCC(O)CN(C1CCCC1)C1CCCC1` (stereo not given), the growth inhibition in assay [1] and in assay [4] was 97% (active) throughout. Further, the inhibition was 49% in assay [2] and -7% in assay [3]. Further, the result in assay [5], in assay [6], in assay [7] and in assay [8] was inactive.

On to `Cc1ccccc1C1CCN(c2ncc(C(=O)Nc3ccccc3)cc2Cl)CC1`, for which the growth inhibition in assay [1] and in assay [4] was 83% (active) throughout. Besides, the inhibition was 29% in assay [2] and -3% in assay [3]. In addition, the result in assay [5], in assay [6], in assay [7] and in assay [8] was inactive.

Turning to `O=C(Nc1ccon1)c1cc(-c2cccnc2)nc2ccc(Br)cc12`, the growth inhibition in assay [1] is 77% (active); in assay [4] it was 99% (active). The inhibition is 7% in assay [2] and -3% in assay [3]. Moreover, the result in assay [5], in assay [6], in assay [7] and in assay [8] was inactive.

As for `O=C(NCc1cccc(F)c1)Nc1ccc(-c2cccc(-c3nc4ccccc4[nH]3)c2)cc1`, the growth inhibition in assay [1] was 2%; in assay [4], 86% (active). Moreover, the inhibition in assay [2] was 14%; in assay [3], 0%. Besides, the result in assay [5], in assay [6], in assay [7] and in assay [8] was inactive.

Turning to `O=S(=O)(c1cc2ccccc2s1)N(CCC(O)(C(F)(F)F)C(F)(F)F)Cc1cccc(O)c1`, the growth inhibition was 99% (active) in assay [1] and 100% (active) in assay [4]. For the same compound, the inhibition in assay [2] was -1%; in assay [3], 0%. Further, the outcome in assay [5], in assay [6], in assay [7] and in assay [8] was inactive.

On to `CC(C)C(C(=O)n1ncc2c3c(N)nc(N)nc3ccc21)C(C)C`, for which the growth inhibition in assay [1] was 8%; in assay [4], 98% (active). Moreover, the results for the inhibition in assay [2] and in assay [3] were 67% (active) and -8%, respectively. Further, the outcome in assay [5], in assay [6], in assay [7] and in assay [8] was inactive.

With `COc1ccc(-n2nc(C)c3c2NC(=O)CC3c2ccccc2OCc2ccccc2F)cc1` (stereo not given), the growth inhibition in assay [1] is 70% (active); in assay [4], 93% (active). Further, the inhibition in assay [2] was 38%; in assay [3] it was 4%. Moreover, the outcome in assay [5], in assay [6], in assay [7] and in assay [8] was inactive.

In the case of `O=C(Nc1ccc(Br)cc1)N(CCN1CCOCC1)CC(O)COCc1ccc(Cl)c(Cl)c1` (stereo not given), the growth inhibition in assay [1] was 52% (active); in assay [4] it was 94% (active). Also, the inhibition in assay [2] is 16%; in assay [3], -5%. In addition, the outcome in assay [5], in assay [6], in assay [7] and in assay [8] was inactive.

As for `CCC(NC[C@@H](O)[C@H](Cc1ccccc1)NC(=O)c1cc(C2CCCC2)cc(N2CCCC2=O)c1)c1cccc(Cl)c1` (stereo not given in full), the results for the growth inhibition in assay [1] and in assay [4] were 97% (active) and 100% (active), respectively. The inhibition is 7% in assay [2] and -8% in assay [3]. The result in assay [5], in assay [6], in assay [7] and in assay [8] was inactive.

As for `CC1CCN(c2nc(C(=O)Nc3cccc4c3CCCC4)c(C(C)C)s2)CC1`, the growth inhibition in assay [1] was 49%; in assay [4], 96% (active). Also, the inhibition was 14% in assay [2] and 3% in assay [3]. In addition, the result in assay [5], in assay [6], in assay [7] and in assay [8] was inactive.

As to `CC(=O)Nc1ccc2[nH]cc(C3CCN(CCC4CCN(C(=O)/C=C/c5ccc(Cl)c(Cl)c5)CC4)CC3)c2n1`, the figures for the growth inhibition in assay [1] and in assay [4] were 80% (active) and 101% (active), respectively. Further, the values for the inhibition in assay [2] and in assay [3] were 16% and 1%, respectively. The result in assay [5], in assay [6], in assay [7] and in assay [8] was inactive.

For the compound `COc1ccc(-n2ccnc2SCC(=O)Nc2cccc(C(F)(F)F)c2)c(OC)c1`, the values for the growth inhibition in assay [1] and in assay [4] were 88% (active) and 98% (active), respectively. Besides, the inhibition in assay [2] is -10%; in assay [3], 3%. The result in assay [5], in assay [6], in assay [7] and in assay [8] was inactive.

As to `O=S(=O)(NC1CCN(c2ccnc3cc(Cl)ccc23)C1)c1ccc(F)cc1` (stereo not given), the growth inhibition in assay [1] was 88% (active); in assay [4], 98% (active). The inhibition in assay [2] and in assay [3] was 3% each time. Besides, the result in assay [5], in assay [6], in assay [7] and in assay [8] was inactive.

Consider `NC(=O)c1sc(-n2cnc3ccc(OCC4CCNCC4)cc32)cc1OCc1ccccc1C(F)(F)F`, for which the figures for the growth inhibition in assay [1] and in assay [4] were 62% (active) and 101% (active), respectively. In addition, the inhibition in assay [2] is 18%; in assay [3], -6%. Besides, the result in assay [5], in assay [6], in assay [7] and in assay [8] was inactive.

On to `CC(C)(C)c1nn(-c2ccc(Cl)cc2)c2[nH]c(=O)c(CNCc3cccs3)cc12`, for which the results for the growth inhibition in assay [1] and in assay [4] were 77% (active) and 102% (active), respectively. Besides, the inhibition was 5% in assay [2] and 3% in assay [3]. Moreover, the result in assay [5], in assay [6], in assay [7] and in assay [8] was inactive.

Turning to `O=C(N[C@H]1CCN(CCc2ccc(O[C@H]3CCNC3)c(F)c2)C1)c1ccc(Cl)c(Cl)c1`, the growth inhibition was 23% in assay [1] and 95% (active) in assay [4]. In addition, the inhibition in assay [2] is 39%; in assay [3], 2%. Further, the outcome in assay [5], in assay [6], in assay [7] and in assay [8] was inactive.

Turning to `O=C1OC2(CN1CC1CCN(Cc3ccc(O)cc3Cl)C1)c1ccccc1-c1ccccc12` (stereo not given), the growth inhibition in assay [1] and in assay [4] was 84% (active) throughout. The inhibition was 16% in assay [2] and 2% in assay [3]. In addition, the result in assay [5], in assay [6], in assay [7] and in assay [8] was inactive.

On to `Cn1cnc(CCNC(=O)c2ccc(-c3cccc(-c4nc5ccccc5[nH]4)c3)cc2)c1`, for which the growth inhibition was 14% in assay [1] and 93% (active) in assay [4]. In addition, the inhibition is 1% in assay [2] and 2% in assay [3]. The result in assay [5], in assay [6], in assay [7] and in assay [8] was inactive.
